# RORgamma inh: inhibitors of mouse ROR gamma transcriptional activity; P51450; hit rate 5.4% among 310,000; Potency, µM (top dose mostly 53.6 µM), hits mostly inhibitors; Drosophila S2 Gal4-RORgamma UAS-luciferase reporter, 20 h; AID 2551; also: nearly all actives have a fitted effect of over 60% in size
#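 ROR gamma transcriptional activity was tracked as Gal4-UAS luciferase output in stably transfected Drosophila Schneider cells, with compound added 1 hr before 700 uM copper sulfate induction and a 20 hr ambient-temperature incubation.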
# DT40 TDP1 no CPT: qHTS for Inhibitors of human tyrosyl-DNA phosphodiesterase 1 (TDP1): qHTS in cells in absence of CPT | DT40 Tdp1-/- hTDP1 cells, no CPT, ATP luminescence, 48 h | Potency, µM (doses to about 46.2 µM), actives largely listed as inhibitors | hit rate 15% among 420,000; also: nearly all actives have a fitted effect of over 55% in size
#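 Growth kinetics read by CellTiter-Glo luminescence after ≥48 hr at 37 °C. Cells: DT40 Tdp1-/- stably carrying human TDP1, 400 per well, compound exposure in the absence of CPT (DMSO vehicle).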
# VP16 counter: Gal4-VP16 reporter inhibition counter-screen; AID 2546; hit rate 3.5% among 310,000; Drosophila S2 Gal4-VP16 UAS-luciferase, luminescence, 20 h; Potency, µM (titrated, usually from 53.6 µM), hits mostly inhibitors;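 also: Gal4-VP16 expression switched on by copper sulfate through the metallothionein promoter; nearly all actives have a fitted effect of over 50% in size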
# TDP1 block: blocks human tyrosyl-DNA phosphodiesterase 1 | Q9NUW8 | recombinant TDP1, AlphaScreen DNA substrate cleavage | Potency, µM (top dose mostly 130 µM), hits mostly inhibitors | hit rate 0.28% among 350,000; also: nearly all actives have a fitted effect of over 40% in size
#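 Recombinant human Tdp1 (E. coli-expressed, 1 nM final) preincubated with compounds 15 min at room temperature, then 5'-biotin/3'-phosphotyrosine-FITC DNA substrate (15 nM final) added for 5 min. AlphaScreen beads (10 ug/ml final) added 10 min; cleavage lowers signal.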
# TDP1 cell CPT: DT40-hTDP1 cell growth loss with CPT; chicken DT40 Tdp1-/-;hTDP1 cells + 20 nM CPT, ATP luminescence, 48 h; Potency, µM (titrated, usually from 46.2 µM), actives largely listed as inhibitors; hit rate 12% among 420,000; also: nearly all actives have a fitted effect of over 55% in size
#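 Chicken DT40 Tdp1-/- cells complemented with human TDP1, 400 cells/well, exposed to compounds plus 20 nM camptothecin for at least 48 h at 37 C; viability read as ATP content by CellTiter-Glo luminescence.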
# Numbers stand for hits; 0 = inactive; ? = inconclusive; - = not tested or not shown; ! = not active in a repeat; [ ] = remark or other dose. An excerpt weighted towards active compounds, which were near 19% of everything screened. Calls follow the shape of the dose curve; as a rule, active = well fitted curve in the direction sought with a large enough effect; inconclusive = small, poorly fitted or top-dose-only effect, or another doubt; inactive = no such curve, though single readings can be large; an effect the other way counts as inactive or inconclusive.
SMILES,RORgamma inh,DT40 TDP1 no CPT,VP16 counter,TDP1 block,TDP1 cell CPT
O=C(Cc1ccc(Cl)c(Cl)c1)Nc1cccnc1,?,?,0,0,0
CCN1CCN(c2cc(N3CCCC3)c(F)cc2[N+](=O)[O-])CC1,0,16µM,0,0,?
CC(C)CCNC(=O)c1cc(C(=O)c2cc(F)ccc2O)cn(CCC(C)C)c1=O,0,0,0,0,0
Fc1ccc(CN2CCN(c3ccc(Cl)cc3)CC2)cc1,0,?,0,0,0
CN1CCN(c2ncc3ncc(=O)n(C)c3n2)CC1,0,0,0,-,0
COc1ccc2c3c([nH]c2c1)C(C)NCC3 (centres undefined),0,?,0,0,2.6µM
CC(=O)c1ccc(OC(=O)N(C)c2ccccc2)cc1,?,0,0,0,0
CCCc1cc2c(n1Cc1cccc(Cl)c1)C(C)C1CN(C(=O)c3ccccc3)C(C)(C(=O)OC)C21 (centres undefined),?,-,0,0,-
CN1C(=O)C(=Cc2ccc(-c3cccc(Cl)c3)o2)C(=O)N(C)C1=O,0,-,0,-,-
COc1ccc(OCC(=O)N2CCN(C/C=C/c3ccccc3)CC2)cc1,0,?,0,0,?
O=c1c2ccccc2nc(/C=C/c2cccnc2)n1Cc1ccccc1,0,23µM,0,10µM,?

# Assay outcomes as filed in PubChem.
